Screens: PubChem BioAssay, several laboratories
DYRK1A inh – rat Dyrk1A kinase inhibitors, primary screen, biochemical, single point, plate reader; ADP-Glo luminescence, NFATc1 peptide; Dual specificity tyrosine-phosphorylation-regulated kinase 1A (Rattus norvegicus), Q63470; inhibition, % at 12.5 µM; 310,000 compounds, 0.43% hits; in the data active = inhibition above about 50%;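 note: plate controls were vehicle with enzyme for no effect and no enzyme for full effect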
GC-B act – human GC-B receptor activators, primary screen, HEK293 GC-B cells, cGMP TR-FRET, EC30 CNP | 0% at EC30 CNP, 100% saturating CNP | activation, % at 10 µM | 370,000 compounds, 0.11% hits;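 active = activation at 10 µM reaching about 35% in either raw or pattern-adjusted values, limit read from the data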
aDG glyco act – activators of alpha-DG glycosylation, primary screen, uHTS, Pro5-aDG cells, AlphaScreen; activation, % at 10 µM; 360,000 compounds, 0.22% hits; alpha-DG glycosylation AlphaScreen (IIH6); 0% Pro5, 100% B10-LARGE cell signal;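 active = activation of at least 8% versus controls, or a plate z-score of at least 8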;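 note: Pro5 are CHO cells carrying HIG-tagged alpha-DG that lacks glycosylation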
HSF-1 act – HSF-1 activators, primary screen, NIH3T3-HGL cells, MG132 stress, luminescence, single point; NIH3T3-HGL HSF-1 luciferase reporter, 8 h; 100% = twice DMSO control signal; AID 504408, 2011; 300,000 compounds, 1.7% hits; activation, % at 9 µM;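 active = mean replicate activation of at least 50% with a set share of replicates each reaching 50%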;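 note: 0% = median of the neutral control wells and 100% = twice that signal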
HSF1 inh – HSF1 inhibitors in luciferase reporter cells, primary screen, cell-based, NIH3T3, luminescence | activity change, negative = inhibition, % at 7.5 µM (by protocol) | NIH3T3-HGL HSE-luciferase, MG132-induced, luminescence 8 h; stronger effect = lower value | AID 2098, 2009 | 300,000 compounds, 0.77% hits;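 active = more than half of replicate wells show activity change below -50%, luminescence cut by over half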;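 note: luciferase reports HSF-1 transcriptional activity via heat shock element; 0% = median of DMSO wells and -100% = zero luminescence signal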
NPR1 activator – GC-A stimulated cGMP production enhancers – HEK293 GC-A cells, cGMP TR-FRET, EC30 ANP, primary screen | activation, % at 10 µM | AID 1671463, 2021 | 370,000 compounds, 0.14% hits | 0% at EC30 ANP, 100% saturating ANP; in the data active = activation above about 40%
Target sequence (P16066 whole entry, looked up): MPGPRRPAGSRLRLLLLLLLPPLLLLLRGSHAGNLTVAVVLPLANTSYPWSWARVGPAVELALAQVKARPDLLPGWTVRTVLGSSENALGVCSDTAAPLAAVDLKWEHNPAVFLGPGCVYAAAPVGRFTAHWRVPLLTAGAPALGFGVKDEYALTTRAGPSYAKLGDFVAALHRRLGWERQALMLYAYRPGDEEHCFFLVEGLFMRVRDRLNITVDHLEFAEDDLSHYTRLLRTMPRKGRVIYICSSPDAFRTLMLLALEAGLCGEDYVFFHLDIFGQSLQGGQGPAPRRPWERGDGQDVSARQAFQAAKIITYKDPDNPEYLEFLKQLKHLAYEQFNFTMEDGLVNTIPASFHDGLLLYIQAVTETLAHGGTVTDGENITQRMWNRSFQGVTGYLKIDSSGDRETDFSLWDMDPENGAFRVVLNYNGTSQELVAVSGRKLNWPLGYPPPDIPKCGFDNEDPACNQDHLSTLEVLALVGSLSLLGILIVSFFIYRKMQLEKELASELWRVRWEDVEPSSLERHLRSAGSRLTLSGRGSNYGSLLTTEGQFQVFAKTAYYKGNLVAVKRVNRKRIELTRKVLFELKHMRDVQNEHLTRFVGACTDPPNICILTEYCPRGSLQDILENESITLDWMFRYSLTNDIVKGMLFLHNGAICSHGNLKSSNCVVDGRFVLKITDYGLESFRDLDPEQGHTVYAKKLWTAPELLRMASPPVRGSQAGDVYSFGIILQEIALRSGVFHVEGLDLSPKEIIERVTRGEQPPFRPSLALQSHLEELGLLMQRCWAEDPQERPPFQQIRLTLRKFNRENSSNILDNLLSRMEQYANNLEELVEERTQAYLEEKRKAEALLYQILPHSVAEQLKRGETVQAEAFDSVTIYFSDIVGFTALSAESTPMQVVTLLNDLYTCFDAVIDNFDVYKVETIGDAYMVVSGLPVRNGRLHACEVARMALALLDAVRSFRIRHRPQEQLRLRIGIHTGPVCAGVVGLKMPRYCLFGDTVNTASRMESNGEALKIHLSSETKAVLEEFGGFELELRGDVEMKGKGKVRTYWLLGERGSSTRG
Dyrk1A artifact – ADP-Glo luciferase interference without Dyrk1A, dose response, artefact control for Dyrk1A inhibitor project, biochemical, luminescence, cherry-pick, set 02 | ADP-Glo luciferase artifact assay, no Dyrk1A | shares compounds with DYRK1A inh | 1,300 tested, under 10 active | AC50, µM (titrated, usually from 12 µM), for inactives: top-dose activity change, negative = inhibition;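 active = fitted half-maximal dose AC50 no more than ten times the top valid tested dose, with luminescence dropping as dose rises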
Starred values were filed as active, the others as inactive; ? = inconclusive; · = no result given. This is a sample that favours compounds with a hit; in the whole collection about 2.5% have one here.

SMILES | DYRK1A inh | GC-B act | aDG glyco act | HSF-1 act | HSF1 inh | NPR1 activator | Dyrk1A artifact
COc1ccc2c(c1)CCc1cnc(N)nc1-2 | · | 0.7 | -0.2 | 13.9 | 7.2 | -0.8 | ·
CC(=O)Nc1nc(-c2ccc3c(c2)OCO3)cs1 | 57.5* | -1.7 | 0.0 | 28.3 | 2.8 | 17.2 | 10.3%
O=C1OCC/C1=C\c1ccc(O)cc1 | 91.6* | 5.3 | -0.2 | 3.0 | -3.7 | -2.6 | 7.0%
O=C(Cn1cc(COc2ccccc2C(F)(F)F)nn1)c1ccc(O)cc1 | 50.8* | -0.7 | 0.2 | · | · | -2.3 | 9.0%
COC(=O)c1c(NC(C)=O)sc(C(=O)Nc2ccccc2)c1C | -2.4 | -0.1 | 0.3 | 11.7 | 5.4 | -4.0 | ·
CCOc1cc(-c2c(C#N)c(N)nc3c2CCc2ccccc2-3)ccc1O | -0.3 | 10.9 | 0.0 | 34.5 | 15.2 | 18.9 | ·
Cc1ccc(-c2cn(S(=O)(=O)c3cccc4nsnc34)nc2N)cc1 | -4.2 | -4.1 | -0.2 | 1.6 | 6.2 | -10.0 | ·
Nc1c(C(=O)O)ccc2c1C(=O)c1ccccc1C2=O | 88.4* | -9.4 | -0.3 | -5.0 | 2.0 | -10.7 | 7.5%
O=C1c2ccccc2C(=O)c2c1ccc(O)c2O | 59.7* | -6.4 | -0.2 | · | · | -8.8 | 7.0%
CCCCn1c(SCC(=O)Nc2cc(C)on2)nc2cc(S(N)(=O)=O)ccc21 | 0.1 | -4.4 | 0.0 | · | · | -2.1 | ·
CCOC(=O)CNC(=O)c1c(C)nn(C)c1Cl | 8.2 | 8.4 | -0.1 | -5.4 | -1.7 | -1.2 | ·
CC1=C(C(=O)OCc2ccc3c(c2)OCO3)C(c2ccccc2)NC(=O)N1 (stereo unspecified) | 77.5* | 6.1 | 0.1 | -55.4 | ? | 0.1 | 7.5%
CN(C)CCNC(=O)c1cc2c(=O)n(C)c3ccccc3c2n1C | 52.8* | -5.8 | -0.1 | -6.5 | -5.8 | 5.5 | 8.6%
Cc1ccc(NC(=O)c2cc3ccccc3o2)cc1S(=O)(=O)N(C)C | 3.2 | 6.9 | -0.1 | · | · | 1.7 | ·
CN(C)c1ccc(C2CNC(c3ccc(Cl)c([N+](=O)[O-])c3)c3[nH]c4ccccc4c32)cc1 (stereo unspecified) | -1.2 | -9.4 | -0.5 | -12.9 | 0.5 | 2.0 | ·
c1nc2sc3c(c2c2nnnn12)CCCC3 | 50.3* | -2.1 | 0.1 | -24.9 | -24.0 | 5.8 | 8.2%
O=C(c1ccc(F)cc1)N1CCN(Cc2ccccc2)CC1 | -0.3 | 3.7 | 0.0 | -7.2 | -3.0 | 5.0 | ·
CC(=O)Nc1nc2ccc(Br)cc2s1 | 70.8* | -7.0 | -0.2 | 25.6 | 15.0 | 17.3 | 5.9%
CC1Cc2cc(/C=C3/SC(=S)NC3=O)ccc2O1 (stereo unspecified) | 84.4* | -13.7 | 0.0 | 22.8 | 13.5 | 2.3 | 8.5%
CCN(CC)CCCNC(=O)c1cc2c(=O)n(C)c3ccccc3c2n1C | 56.7* | 0.3 | 0.2 | 2.4 | 6.0 | 3.0 | 7.1%
CC(C(=O)O)N1C(=O)CSC1=S (stereo unspecified) | 6.7 | 7.2 | 0.0 | -26.7 | -14.5 | 1.7 | ·
O=C(O)c1cc(N/N=C/c2c(O)ccc3ccccc23)ccc1Cl | 73.5* | -2.1 | 0.3 | ? | 42.8 | -0.3 | 8.4%
Cn1c(NCC2CCCO2)nc2c1c(=O)n(Cc1ccccc1)c(=O)n2C (stereo unspecified) | -9.9 | 6.8 | 0.0 | 12.5 | 7.9 | 0.8 | ·
COc1ccc(-n2nc(C)cc2Nc2ccccc2C(=O)O)cc1 | 65.9* | 3.6 | -0.1 | -14.4 | -5.9 | -0.9 | 8.0%
